One may read the inhibition as the drop in the measured response relative to a control, in per cent.

Drawing on ChEMBL document CHEMBL3433997, “St. Jude Leishmania screening dataset” (2016), this text covers inhibition for 15 molecules.

Structures are written as SMILES.

Holding throughout (format): functional
The target of experiment [1] is Solute carrier family 2, facilitated glucose transporter member 1 (Homo sapiens) (UniProt P11166). The experiment in a line: ST_JUDE_LEISH: Cytotoxicity at 2uM final concentration against transgenic Leishmania Mexicana promastigotes LmGLUT1 that are glucose transport deficient and complemented with the human glucose transporter GLUT1. Activity is measured by DNA content using SYBR green in vitro.
Solute carrier family 2, facilitated glucose transporter member 1 (Homo sapiens), sequence (P11166 whole entry): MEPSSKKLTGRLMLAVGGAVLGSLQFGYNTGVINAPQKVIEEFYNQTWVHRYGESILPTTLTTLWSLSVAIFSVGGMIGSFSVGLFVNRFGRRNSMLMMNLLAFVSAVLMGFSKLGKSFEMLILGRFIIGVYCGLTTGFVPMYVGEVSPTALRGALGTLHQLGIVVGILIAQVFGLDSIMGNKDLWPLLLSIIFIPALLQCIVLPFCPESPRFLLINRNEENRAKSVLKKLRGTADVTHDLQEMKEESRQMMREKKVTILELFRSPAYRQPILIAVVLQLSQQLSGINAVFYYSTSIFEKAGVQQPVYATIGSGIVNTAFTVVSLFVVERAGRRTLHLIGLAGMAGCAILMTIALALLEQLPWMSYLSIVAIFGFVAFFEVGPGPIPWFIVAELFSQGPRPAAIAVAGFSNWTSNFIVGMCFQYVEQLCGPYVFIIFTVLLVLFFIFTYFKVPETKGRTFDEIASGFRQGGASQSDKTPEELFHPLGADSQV

For experiment [2], the target named is Hexose transporter 1 (Plasmodium falciparum) (UniProt O97467). The experiment in a line: ST_JUDE_LEISH: Cytotoxicity at 2uM final concentration against transgenic Leishmania Mexicana promastigotes LmPfHT that are glucose transport deficient and complemented with the Plasmodium falciparum hexose transporter. Activity is measured by DNA content using SYBR green in vitro.

In experiment [3] the target is Glucose transporter (Leishmania mexicana) (UniProt O61059). The experiment in a line: ST_JUDE_LEISH: Cytotoxicity at 2uM final concentration against transgenic Leishmania Mexicana promastigotes LmGT2 that are glucose transport deficient and complemented with the L. Mexicana glucose transporter 2. Activity is measured by DNA content using SYBR green in vitro.

Turning to `O=C(Nc1ccc(-c2ccc(-c3nc4cc(C(F)(F)F)ccc4[nH]3)cc2)cc1)Nc1ccc(F)c(F)c1F`, the inhibition in experiment [1] was -0.4%; in experiment [2] it was -0.22%; in experiment [3] it was -1.44%.
Take `COC(=O)C(=O)c1c(-c2ccccc2)c(-c2ccc(OC)c(OC)c2)c2c3cc(OC)c(OC)cc3ccn12`: the figures for the inhibition in experiment [1], in experiment [2] and in experiment [3] were 13.2%, 10.2% and 8.49%, respectively.
Consider `O=C(c1ccc(-c2cccc(-c3nc4cc(C(F)(F)F)ccc4[nH]3)c2)cc1)N1CCCCC1CN1CCC(O)C1` (stereo not given), for which the inhibition was -0.47% in experiment [1], 0.38% in experiment [2] and 0.17% in experiment [3].
For `CCc1cn(C)c2c(N3CCCC3=O)cc(C(=O)N[C@@H](Cc3ccccc3)[C@H](O)CNC(C)(C)CCCC(C)C)cc12` the same measures were 3.03%, 4.09% and 3.95%.
For `COc1ccc(C(=C(C)CC(C)C(=O)O)c2ccccc2)cc1` (stereo not given), the inhibition in experiment [1] was -0.12%; in experiment [2] it was -0.23%; in experiment [3], 0.28%.
On to `c1ccc(-n2ncc(CNCc3ccc(-c4ccc(-c5nc6ccccc6[nH]5)s4)cc3)n2)cc1`, for which the figures for the inhibition in experiment [1], in experiment [2] and in experiment [3] were 2.35%, 2.45% and 0.43%, respectively.
For the molecule `COc1ccc2c(=NN=Cc3cccc(C)n3)cc(-c3ccccc3)[nH]c2c1`, the inhibition was 4.3% in experiment [1], 2.19% in experiment [2] and 4.08% in experiment [3].
In the same order, the values of `COc1ccc2c(c1)[nH]c1c(/C=C/c3ccc([N+](=O)[O-])cc3)nccc12` are 3.75%, 4.42% and 3.6%.
For `CC(C)CNCc1ccc(-c2ccc(CN(CCCN3CCN(C)CC3)C(=O)/C=C/c3ccccc3)cc2)cc1`, the inhibition was found to be 8.73% in experiment [1], 6.1% in experiment [2] and 3.32% in experiment [3].
On to `Nc1ccncc1C(=O)NCCCCN1CCN(c2nsc3ccccc23)CC1`, for which the inhibition was -0.32% in experiment [1], 0.47% in experiment [2] and -1.16% in experiment [3].
In the same order, the values of `COc1ccc(Nc2nccc(N3CCC(NC(=O)Nc4cccc(OC)c4)C3)n2)cc1` (stereo not given) are 0.29%, 0.74% and 0.51%.
For `Cc1cc(N2CCN(CC3CCN(C)CC3)CC2)nc(Nc2ccc(Cl)cc2)n1` the same measures were 0.56%, 0.64% and 2.21%.
In the same order, the values of `COC(=O)c1ccc(NC(=O)Nc2ccc(Cn3ncc(N4CCCNCC4)c(Cl)c3=O)cc2)cc1` are -0.9%, 0.77% and -0.5%.
In the case of `CC(C)N1CCN(c2ccc(OCCCN3CCN(c4cccc(Cl)c4Cl)CC3)c(C(F)(F)F)c2)CC1`, the figures for the inhibition in experiment [1], in experiment [2] and in experiment [3] were 2.24%, 1.13% and -0.82%, respectively.
For `N#CCCN1CCN(Cc2cccc(-c3ccc(-c4nc5cc(C(F)(F)F)ccc5[nH]4)cc3)c2)CC1` the same measures were 3.02%, 2.73% and 2.78%.
